Screening data (PubChem BioAssay)
NCF1 inh: inhibitors of human p47phox binding; p47phox/p22phox peptide binding, fluorescence polarization, 2 h; actives 0.53% (n = 220,000); inhibition, % at 24.7 µM; P14598
Mcl1 Noxa PPI: disrupts binding of human Mcl-1 to Noxa peptide; Q07820; TR-FRET Mcl-1/Noxa peptide binding, 2 h; inhibition, % at 21.7 µM; actives 1.5% (n = 220,000);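 active means compounds that cut the protein-peptide binding signal by more than 50% relative to plate controls in a single-dose test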;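 further: His-tagged Mcl-1 with rhodamine Noxa BH3 peptide and terbium anti-His antibody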
Mcl1-Bid inh: disrupts binding of human Mcl-1 to Bid peptide; Q07820; TR-FRET Mcl-1/Bid-Dy647 peptide binding, 1536-well; inhibition, % at 21.7 µM; actives 0.97% (n = 220,000);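 active means compounds that cut the binding signal by more than half at the single screening dose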;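 further: His-tagged Mcl-1 with europium anti-His antibody binding Bid BH3 peptide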
eIF4E 4G PPI: inhibitors of eIF4E and eIF4G interaction in translation initiation | P63073+Q04637 | AID 782 | inhibition, % at 21.7 µM | TR-FRET eIF4E-eIF4GI(517-606) binding, 2 h | actives 0.37% (n = 220,000)
Mcl-1 Bim block: human Bim-Mcl-1 interaction inhibition; Q07820; Bead-based flow cytometry, Bim peptide-Mcl-1 binding; actives 0.1% (n = 190,000); inhibition, % at 10 µM; AID 1009; in the data active means inhibition above about 40%
14-3-3 Bad inh: disrupts binding of bovine 14-3-3 zeta to phospho-Bad peptide; actives 0.71% (n = 220,000); TR-FRET 14-3-3zeta/Dy647-pBad peptide displacement, 1 h; P63103; inhibition, % at 21.7 µM;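 active means inhibition above about 70%, limit read from the data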
A number is an active result; n = inactive; x = no result given; [ ] = another dose, or the depositor's remark. An excerpt weighted towards active compounds, which were near 3.3% of everything screened.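 How the source made its calls, unless noted: active means inhibition above about 30% (limit read from the data); inactive means the rest.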

SMILES	NCF1 inh	Mcl1 Noxa PPI	Mcl1-Bid inh	eIF4E 4G PPI	Mcl-1 Bim block	14-3-3 Bad inh
CCCNC(=O)c1ccc2c(=O)c(O)c(-c3cccc(Br)c3)[nH]c2c1	n	n	n	n	x	n
Cc1cccc(OCCCCCn2ccnc2)c1	n	n	51.1	n	n	n
CCOC(=O)C1CCCCN1Cc1ccccc1C(F)(F)F (centres undefined)	n	n	n	n	n	80.3
COc1ccccc1C1C2=C(N=c3s/c(=C/c4cccc(OCC(=O)O)c4)c(=O)n31)c1ccccc1CC2 (centres undefined)	n	107.0	81.9	n	n	n
O=C(Nc1ccc2c(c1)Cc1ccccc1-2)c1cccnc1	n	n	n	n	n	n
CCN(CC)c1ccc(/C=N/Nc2cccc(C)c2)c(O)c1	n	n	79	n	n	n
O=c1c2nnn(-c3ccccc3)c2ncn1C/C=C/c1ccccc1	n	n	n	n	n	n
O=C(/C=C/c1ccco1)Nc1ccccc1C(=O)O	n	52	n	n	n	n
Cc1ccccc1N/C(SCc1cccc(Br)c1)=C(/C#N)C(N)=O	n	n	n	n	n	71.3[fluorescence artefact?]
COC(=O)CCCC(=O)N1CCCC(CNS(=O)(=O)c2ccc(OC)cc2)C1 (centres undefined)	n	n	n	n	n	n
COCCCNC(=O)/C=C/c1ccc(Cl)cc1Cl	n	n	n	n	n	n
COc1ccc(-c2nc(C#N)c(N3CCC(C(N)=O)CC3)o2)cc1	n	n	n	n	n	n
COc1ccccc1N(C)S(=O)(=O)c1ccc(C(=O)OCC(=O)N2CCCCCC2)cc1	n	n	n	n	n	n
CC1(c2nnc(-c3ccncc3)o2)CC(c2ccc(F)cc2)=NO1 (centres undefined)	n	n	n	n	x	n
Cc1ccc2[nH]c(=O)c(CN(C)C(=O)c3cccs3)cc2c1	n	n	n	n	n	n
O=c1oc2ccc(Cl)cc2cc1-c1nnc(Nc2cccc(C(F)(F)F)c2)s1	n	n	n	n	n	n
COc1ccccc1NC1=NCC(=O)N1Cc1ccccc1	n	n	n	n	n	n
FC(F)(F)COc1ccc(-c2nnc(SCc3ccccc3)o2)cn1	n	n	n	n	x	n
C/C(=N\NC(=O)c1ccc(Cl)cc1)c1cccs1	37.7	n	n	n	n	n
c1ccc(N2CCN(Cc3ccnc4ccccc34)CC2)cc1	n	n	n	n	n	71
CCN1CCN(Cc2ccc(NC(=O)c3cc(NC(=O)c4ccno4)cc(OC)c3)cc2C(F)(F)F)CC1	n	n	n	n	x	n
Cc1nnc(SCC(=O)N2N=C(c3ccc(Cl)cc3)CC2c2ccco2)[nH]c1=O (centres undefined)	n	53	n	n	n	n
CC(C)OCCCNc1ncc2c(n1)CC(c1ccccc1)CC2=O (centres undefined)	n	60.0	n	n	n	n
O=C1Nc2ccccc2/C1=C/c1cccnc1	n	n	n	n	n	n
O=C(O)C1OC(Oc2c(-c3ccc(O)c(O)c3)oc3cc(O)cc(O)c3c2=O)C(O)C(O)C1O (centres undefined)	n	53	n	n	n	n
SMILES	NCF1 inh	Mcl1 Noxa PPI	Mcl1-Bid inh	eIF4E 4G PPI	Mcl-1 Bim block	14-3-3 Bad inh
CC1CN(c2snnc2C=C2C(=O)OC(C)(C)OC2=O)CC(C)O1 (centres undefined)	n	n	n	n	n	n
CNc1ccc(Br)cc(C(=O)/C=C/c2cc(OC)ccc2OC)c1=O	n	87	n	n	n	n
O=C(Nc1ccc2nc(-c3ccco3)c(-c3ccco3)nc2c1)N1CCCCCC1	n	105.5	58.9	n	n	n
CCOC(=O)C1(CCCc2ccccc2)CCN(C(=O)C2CCCO2)CC1 (centres undefined)	n	n	n	n	n	n
O=C(Nc1nc2ccc([N+](=O)[O-])cc2s1)c1c(F)cccc1F	n	n	n	n	n	n
N#Cc1ccc(Oc2nc(C#N)cc(-c3ccccc3)n2)cc1	n	n	n	n	n	n
Cc1cc(-c2nnc(CCC(=O)N3CCN(Cc4cccnc4)CC3)o2)c(C)o1	133.4	n	n	n	n	n
C#CCOCCOCCOCCNc1nc(N2CCN(C(=O)[C@H]([C@@H](C)CC)n3cc([C@@H](N)CO)nn3)CC2)nc(N2CCN(C(=O)[C@H](Cc3ccc(O)cc3)n3cc([C@@H](N)CC(C)C)nn3)CC2)n1	n	n	63	n	n	n
O=C(/C=C/c1ccco1)Nc1cccc(NC(=O)/C=C/c2ccco2)n1	n	72	n	n	n	n
CCOc1ccc(NC(N)=O)cc1OCC	n	n	n	n	n	n
Cc1ccc(C(O)P(=O)(OCc2ccccc2)c2ccc(N(C)C)cc2)cc1 (centres undefined)	n	n	n	n	x	n
CC(NC(=O)c1cn(C(C)c2ccccc2F)nn1)c1ccncc1 (centres undefined)	n	n	n	n	n	n
CCN(CCO)c1nc(SC)nc2c1sc1nc(-c3ccco3)c3c(c12)CCC3	n	99	52	n	n	n
CCOc1cccc2cc(-c3nnc(NCc4ccco4)s3)c(=O)oc12	n	64	n	n	n	n
CCN1/C(=C2\OC(=S)N(C)C2=O)C=Cc2ccccc21	n	n	n	n	n	n
CCOc1cc(N2CCOCC2)c(OCC)cc1NC(C)C(=O)N1CCN(CC)CC1 (centres undefined)	66.7	n	n	n	n	n
COc1cc2c(=O)n(CCC(=O)NCC3CCCO3)c(=O)n(CC(=O)c3ccc(Cl)cc3)c2cc1OC (centres undefined)	n	n	n	n	n	n
O=C(Oc1ccc(NC2=C(Cl)C(=O)c3ccccc3C2=O)cc1)c1ccc([N+](=O)[O-])cc1	n	92.2	70.3	n	n	n
CCc1ccc(-c2csc(NC(=O)Oc3ccccc3)n2)cc1	30	n	n	n	n	n
O=C(CSc1ncnc2sc3c(c12)CCC3)Nc1ccccc1C(=O)O	n	n	n	n	x	n
C#CCOCCOCCOCCNc1nc(N2CCN(C(=O)[C@H](CCCCN)n3cc([C@@H](N)C(C)CC)nn3)CC2)nc(N2CCN(C(=O)[C@H](CCCCN)n3cc([C@@H](N)CO)nn3)CC2)n1 (some centres undefined)	x	n	88	n	n	n
CNc1ccc(/C=C/C(=O)c2ccc3c(c2)OCCO3)cc1[N+](=O)[O-]	n	n	n	n	n	n
Cc1ccc(/C=C2\C(=O)Nc3ccccc32)o1	n	62	n	n	n	n
Cc1onc(C(=O)NC(C)c2ccccc2)c1[N+](=O)[O-] (centres undefined)	n	n	n	n	n	n
CCc1cc2c(SCC(=O)Nc3cc(C)on3)ncnc2s1	n	n	n	n	n	n
CCc1cccc(C)c1NC(=S)NCC1CCN(c2ccc(OC)cc2)C1 (centres undefined)	n	n	n	n	n	n
CCN(CC)S(=O)(=O)c1cccc(C(=O)N/N=C/c2ccc(O)c(O)c2O)c1	n	95	n	n	44	n
Cc1ccccc1-n1cnnc1SCC(=O)Nc1cccnc1Cl	n	n	n	n	n	n
